Screens from PubChem.
Gli-Sufu block = antagonists of Gli-Sufu signaling; 340,000 compounds, 0.74% hits; inhibition, % at 5 µM; Sufu-KO-LIGHT fibroblasts, Gli luciferase reporter luminescence; AID 588413;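 active = inhibition above about 55%, limit read from the data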;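 also: 0% = DMSO-treated cells and 100% = wells with medium but no cells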
PAX8 reporter = PAX8 transcriptional activity inhibition | RMG-I TPO-luciferase reporter, SteadyGlo, 24 h | inhibition, % at 12.6 µM | 360,000 compounds, 1.2% hits | AID 652154;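 active = mean replicate inhibition at least 60% with every replicate also reaching 60%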;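 also: luciferase light reporting Pax8 driven TPO promoter activity; plate controls were median of neutral control wells for no effect and mitoxantrone controls for full effect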
Beta cell apopt = beta cell apoptosis inhibition | INS-1E cytokine-induced death, ATP luminescence, 48 h; percent of positive-control rescue, neutral wells zero | protection from apoptosis, % (test concentration not listed) | 300,000 compounds, 0.8% hits;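 active = Every replicate reaches about 75%, or at least half do and their mean reaches it too, limit read from the data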;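 also: 0% = cytokine-treated negative control wells and 100% = positive control rescue; higher means more ATP so stronger rescue from cytokine killing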
CSC inhib = cancer stem cell inhibition. inhibition, % at 7.5 µM. 300,000 compounds, 1.1% hits. cancer stem cell-like cells viability, luminescence; in the data active = inhibition above about 75%; tested in HMLE shEcad cells
Shn3 inh set2 = Schnurri-3 reporter inhibition in Clone20 osteoblasts | Clone20 osteoblast Shn3 3'UTR firefly luciferase, 24 h | 360,000 compounds, 0.52% hits | inhibition, % at 12.5 µM | AID 588674;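 active = mean inhibition of at least 75% with every replicate also reaching 75%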;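 also: 0% = median of neutral control wells and 100% = pilot-screen positive control compound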
Mdm2-MdmX inh = human Mdm2/MdmX binding inhibition; O15151+Q00987; SaOS-2 split-luciferase Mdm2/MdmX complementation, luminescence; inhibition, % at 8 µM; 330,000 compounds, 3% hits; AID 485346;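 active = inhibition of at least 50% at 8 µM in the primary screen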
Target sequence (O15151 whole entry, looked up): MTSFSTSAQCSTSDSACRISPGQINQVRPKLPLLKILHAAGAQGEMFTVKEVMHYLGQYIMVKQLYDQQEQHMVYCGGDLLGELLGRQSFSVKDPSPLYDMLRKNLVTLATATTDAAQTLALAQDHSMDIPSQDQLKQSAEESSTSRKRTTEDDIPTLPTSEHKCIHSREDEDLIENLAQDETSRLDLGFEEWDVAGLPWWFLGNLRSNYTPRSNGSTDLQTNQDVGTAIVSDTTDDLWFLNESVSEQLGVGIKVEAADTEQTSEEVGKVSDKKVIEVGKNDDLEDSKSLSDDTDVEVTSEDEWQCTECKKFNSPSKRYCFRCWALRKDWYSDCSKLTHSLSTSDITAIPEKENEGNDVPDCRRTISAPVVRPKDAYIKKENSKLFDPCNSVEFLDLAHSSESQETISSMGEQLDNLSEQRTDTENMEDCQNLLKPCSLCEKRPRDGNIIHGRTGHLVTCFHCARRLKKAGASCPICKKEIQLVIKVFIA
Target sequence (Q00987 whole entry, looked up): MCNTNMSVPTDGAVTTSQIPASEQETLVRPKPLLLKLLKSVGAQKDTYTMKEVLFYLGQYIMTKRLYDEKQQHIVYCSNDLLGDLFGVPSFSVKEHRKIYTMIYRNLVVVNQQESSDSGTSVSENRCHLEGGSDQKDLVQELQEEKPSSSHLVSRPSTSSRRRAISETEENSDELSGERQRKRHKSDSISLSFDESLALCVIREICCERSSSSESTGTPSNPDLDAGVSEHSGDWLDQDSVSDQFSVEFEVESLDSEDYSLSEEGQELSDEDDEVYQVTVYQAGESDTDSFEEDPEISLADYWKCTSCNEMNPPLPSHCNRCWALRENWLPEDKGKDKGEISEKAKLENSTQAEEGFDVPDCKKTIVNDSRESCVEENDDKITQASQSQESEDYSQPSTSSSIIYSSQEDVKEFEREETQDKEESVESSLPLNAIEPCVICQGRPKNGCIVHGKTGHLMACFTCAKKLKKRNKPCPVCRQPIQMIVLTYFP
Mdm2 MdmX conf = human Mdm2/MdmX binding inhibition, confirmed | shares compounds with Mdm2-MdmX inh | luminescent assay | inhibition, % at 8 µM | 10,000 compounds, 55% hits | AID 489028; in the data active = inhibition above about 40%
FLuc counter = inhibits full-length luciferase, flagging false Mdm2/MdmX hits | 6,200 compounds, 77% hits | shares compounds with Mdm2-MdmX inh | SaOS-2 full-length luciferase counterscreen, luminescence | inhibition, % at 8 µM;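 active = mean inhibition at 8 µM reaching about 37%, which flags the compound as non-specific, limit read from the data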;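 also: p53-null SaOS-2 cells with luciferase driven by a doxycycline-inducible promoter; compound on cells about two nights before reading with doxycycline added after day one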
The depositor's hits bear a star. Most compounds without a hit are left out; they make up all but 4% or so of the library.

C=CCn1c(C)cc(C2=NNC(=Nc3ccc(C)cc3)SC2)c1C was read as Gli-Sufu block 19.8, PAX8 reporter 14.8, Beta cell apopt -0.2, CSC inhib -4.5, Shn3 inh set2 10.0 and Mdm2-MdmX inh 18.7.
`Cc1c(C(N)=O)c(-c2ccccc2)nn1-c1ccccc1` gave Gli-Sufu block -16.2, PAX8 reporter -0.7, Beta cell apopt -3.6, CSC inhib -8.3, Shn3 inh set2 -6.8 and Mdm2-MdmX inh 9.2.
`COc1ccc(-c2csc3nc(C)nc(N4CCC(C)CC4)c23)cc1OC` gave Gli-Sufu block 46.1, PAX8 reporter 17.8, Beta cell apopt -6.6, CSC inhib 11.7, Shn3 inh set2 7.1, Mdm2-MdmX inh 65.6*, Mdm2 MdmX conf 38.2 and FLuc counter 84.1*.
Screening CC1(C)C[C@H](O)[C@]2(CO)CC[C@]3(C)C(=CCC4[C@@]5(C)CC[C@H](O)C(C)(C)C5CC[C@]43C)[C@@H]2C1 (stereo partly drawn) returned Gli-Sufu block 2.9, Beta cell apopt 16.7, CSC inhib 4.1, Shn3 inh set2 -1.8 and Mdm2-MdmX inh 45.4.
For CCN1CCN(c2cc(C(C)C)nc3c(-c4ccccc4)c(C)nn23)CC1 the results were Gli-Sufu block 5.9, PAX8 reporter 14.8, Beta cell apopt 3.4, CSC inhib -4.2, Shn3 inh set2 -8.3, Mdm2-MdmX inh 54.6* and Mdm2 MdmX conf 27.9.
Screening Nc1ccc(N=Nc2ccccc2)c2cccnc12 returned Gli-Sufu block 15.0, PAX8 reporter -59.5, Beta cell apopt 4.5, CSC inhib 14.0, Shn3 inh set2 -31.5 and Mdm2-MdmX inh -45.6.
For C/C=C/c1ccc([C@H]2[C@@H](CO)N(Cc3cncnc3)C23CN(C(=O)CC2CC2)C3)cc1 the results were PAX8 reporter -9.5.
Screening CC1=CC(=O)C(C(C)C)=C/C1=C(\c1cc(C(C)C)c(OP(=O)(O)O)cc1C)c1ccccc1C(=O)O returned Gli-Sufu block -11.0, PAX8 reporter -18.6, Beta cell apopt 3.7, CSC inhib 101.3*, Shn3 inh set2 9.5, Mdm2-MdmX inh 75.3*, Mdm2 MdmX conf 67.5* and FLuc counter 50.3*.
For CCCCCCc1cc2cc(C(=O)NC)c(=N)oc2cc1O the results were Gli-Sufu block 13.9, Beta cell apopt 12.6, CSC inhib 35.4, Shn3 inh set2 3.9 and Mdm2-MdmX inh 49.6.
Screening COc1ccc(C2CC(c3cccc(Cl)c3)=NN2c2ccc(S(N)(=O)=O)cc2)cc1 (stereo not drawn) returned Gli-Sufu block 8.4, PAX8 reporter 12.6, Shn3 inh set2 8.9, Mdm2-MdmX inh 67.7* and Mdm2 MdmX conf -2.6.
C[C@@H]1CN([C@@H](C)CO)C(=O)c2cc(NC(=O)Nc3ccc4c(c3)OCO4)ccc2O[C@H]1CN(C)Cc1ccc2c(c1)OCO2 was read as PAX8 reporter -0.1.
Screening CO[C@H]1CN(C)C(=O)c2cc(NS(=O)(=O)CC(F)(F)F)ccc2OC[C@H](C)N(CC2CCCCC2)C[C@@H]1C returned PAX8 reporter 12.9.
O=C(C[C@@H]1C[C@@H]2c3cc(NC(=O)NC4CCCC4)ccc3O[C@@H]2[C@H](CO)O1)NCc1ccc(-c2ccccc2)cc1 was read as PAX8 reporter 8.5.
Cc1nc(N2CCN(c3ccccc3O)CC2)c2c(-c3ccccc3)csc2n1 was read as Gli-Sufu block -3.5, PAX8 reporter 3.6, Beta cell apopt -9.4, CSC inhib 46.4, Shn3 inh set2 21.4, Mdm2-MdmX inh 52.4*, Mdm2 MdmX conf 55.1* and FLuc counter 59.1*.
`O=C(COC(=O)c1ccccc1C(=O)c1ccc(Cl)c([N+](=O)[O-])c1)NC1CC1` gave Gli-Sufu block -6.6, PAX8 reporter 33.2, Beta cell apopt -9.7, CSC inhib 24.8, Shn3 inh set2 70.2, Mdm2-MdmX inh 99.9*, Mdm2 MdmX conf 96.3* and FLuc counter 51.5*.
For C[C@@H]1CCCCO[C@H](CN(C)Cc2ccc(C(F)(F)F)cc2)[C@@H](C)CN([C@@H](C)CO)C(=O)c2cc(NC(=O)NC3CCCCC3)ccc2O1 the results were PAX8 reporter 30.7.
For COc1ccc(N2CCN(C(=O)c3ccccc3)CC2)c([N+](=O)[O-])c1 the results were Gli-Sufu block -3.5, PAX8 reporter 14.4, Beta cell apopt 5.1, CSC inhib -0.3, Shn3 inh set2 -5.4 and Mdm2-MdmX inh -1.7.
For Cc1ccc(OCC(=O)NNc2c3ccccc3nc3ccccc23)cc1 the results were Gli-Sufu block 35.0, PAX8 reporter 8.1, Beta cell apopt 57.7, CSC inhib 13.5, Shn3 inh set2 26.4, Mdm2-MdmX inh 56.2* and Mdm2 MdmX conf 26.9.
For COc1ccccc1C1C(C(C)=O)=C(C)N=c2s/c(=C\c3cc(OC)c(OC)c(OC)c3)c(=O)n21 (stereo not drawn) the results were Gli-Sufu block 11.2, Beta cell apopt 11.9, CSC inhib 17.6, Shn3 inh set2 4.3, Mdm2-MdmX inh 57.9*, Mdm2 MdmX conf 41.4* and FLuc counter 50.2*.
Screening Cc1noc(C)c1COc1cccc(C(=O)OCC(=O)N2CC(=O)Nc3ccccc32)c1 returned Gli-Sufu block 3.4, PAX8 reporter -4.9, Beta cell apopt 15.8, CSC inhib 53.9, Shn3 inh set2 12.5, Mdm2-MdmX inh 50.4*, Mdm2 MdmX conf 67.0* and FLuc counter 58.7*.
Screening O=C(C[C@H]1C[C@H]2c3cc(NC(=O)NC4CCCC4)ccc3O[C@H]2[C@H](CO)O1)NCc1ccc(-c2ccccc2)cc1 returned PAX8 reporter -0.9.
`C[C@H](CO)N1C[C@H](C)[C@H](CN(C)CC2CC2)Oc2ccc(NC(=O)CCC(F)(F)F)cc2CC1=O` gave PAX8 reporter 3.1.
Screening O=C(c1cc2n(n1)C(C(F)(F)F)CC(c1ccc(F)cc1)N2)N1CCCC1 (stereo not drawn) returned Gli-Sufu block 2.3, Beta cell apopt 4.5, CSC inhib -3.9, Shn3 inh set2 -1.0 and Mdm2-MdmX inh 4.8.
CC(C)(C)OC(=O)CNC(=O)c1[nH]cnc1C(=O)Nc1ccc(CNC(=O)OC(C)(C)C)cc1 was read as Gli-Sufu block 8.2, PAX8 reporter 37.2, Beta cell apopt 7.2, CSC inhib 32.9, Shn3 inh set2 18.1, Mdm2-MdmX inh 62.6*, Mdm2 MdmX conf 54.1* and FLuc counter 74.2*.
C[C@H](CO)N1C[C@H](C)[C@@H](CN(C)C(=O)Nc2ccc3c(c2)OCO3)Oc2ccc(NC(=O)Nc3cccc4ccccc34)cc2CC1=O was read as PAX8 reporter 16.8.
`O=C(Nc1ccc(F)cc1)N1CCCCN2[C@@H](CO)[C@H](c3ccc(C4=CCCCC4)cc3)[C@@H]2C1` gave PAX8 reporter 54.3.
`O=C1CC(c2cccc(Br)c2)c2cc3c(cc2N1)CCC3` (stereo not drawn) gave Gli-Sufu block 10.3, Shn3 inh set2 33.7, Mdm2-MdmX inh 67.0*, Mdm2 MdmX conf 41.9* and FLuc counter 67.9*.
